Measurements reported in PubChem BioAssay (Tox21).
Several values for one entry are separate records, joined by “and”; a condition that tells them apart may be missing. Equal entries are not always repeated. Inconclusive results are not listed. A structure can be active in one record and inactive in another. Activity calls are given as the source filed them. Unless noted, calls follow the shape of the dose curve; as a rule, active = well fitted curve in the direction sought with a large enough effect in the repeat runs; inconclusive = weak or mixed curves; inactive = no such curve, though single readings can be large; an effect the other way counts as inactive or inconclusive.

Columns and labels:
[1] = qHTS assay to test for compound auto fluorescence at 535 nm (green) in HEK293 cells (AID 720680)
[2] = qHTS assay to test for compound auto fluorescence at 460 nm (blue) in HEK293 cell free culture (AID 720681)
Method in brief: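 Test compounds were pinned into cell-free culture medium (DMEM with 10% FBS) and fluorescence was read directly at Ex/Em 405/460 nm. Signals were expressed as fluorescence equivalents of triamterene, with DMSO vehicle as control.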

[3] = qHTS assay to test for compound auto fluorescence at 535 nm (green) in HEK293 cell free culture (AID 720682)
Method in brief: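 Green-channel intensity (Ex/Em 485/535 nm) was recorded from compound-treated wells containing only DMEM with 10% FBS. Fluorescein provided the equivalency standard.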

[4] = qHTS assay to test for compound auto fluorescence at 590 nm (red) in HEK293 cell free culture (AID 720683)
Method in brief: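 Tox21 10K library compounds were pinned into cell-free DMEM with 10% FBS and fluorescence was read at excitation 540 nm. Activity is expressed as Rose Bengal sodium equivalency.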

[5] = qHTS assay to test for compound auto fluorescence at 590 nm (red) in HepG2 cell free culture (AID 720684)
Method in brief: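 Readout: intrinsic compound fluorescence at 590 nm emission after 540 nm excitation, scaled to Rose Bengal sodium. Matrix was cell-free MEM with 10% FBS; DMSO vehicle wells served as control.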

[6] = qHTS assay to test for compound auto fluorescence at 460 nm (blue) in HepG2 cell free culture (AID 720685)
Method in brief: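 Cell-free plates of MEM plus 10% FBS received 23 nL compound or DMSO vehicle; blue-channel (405/460 nm) intensity scored against triamterene as reference fluorophore.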

[7] = qHTS assay to test for compound auto fluorescence at 460 nm (blue) in HepG2 cells (AID 720687)
Method in brief: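 Cells (2,000/well in MEM with 10% FBS) attached overnight at 37 C, then were exposed to compound or DMSO for 1 hr at 37 C, 5% CO2. Fluorescence read at Ex/Em 405/460 nm, expressed as triamterene-equivalent signal.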

[8] = qHTS assay for identifying genotoxic compounds that show differential cytotoxicity against isogenic chicken DT40 cell lines with known DNA damage response pathways - wild type cell line (AID 743012); also: nearly all actives have a fitted effect of over 60% in size; also: potency is read from the fitted curve at half-maximal effect
Method in brief: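 300 wt DT40 cells/well; cpd (DMSO) pintool-transferred after ~0.5 h at 37 C/5% CO2; 40 h incubation; CellTiter-Glo added, 30 min RT; luminescence read.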

[9] = qHTS assay for identifying genotoxic compounds that show differential cytotoxicity against isogenic chicken DT40 cell lines with known DNA damage response pathways - Rev3 mutant cell line (AID 743014); also: nearly all actives have a fitted effect of over 55% in size; also: potency is read from the fitted curve at half-maximal effect
[10] = qHTS assay for identifying genotoxic compounds that show differential cytotoxicity against isogenic chicken DT40 cell lines with known DNA damage response pathways - Rad54/Ku70 mutant cell line (AID 743015); also: nearly all actives have a fitted effect of over 60% in size; also: potency is read from the fitted curve at half-maximal effect
[11] = qHTS assay to identify small molecule antagonists of the androgen receptor (AR) signaling pathway - cell viability counter screen (AID 743033; also: nearly all actives have a fitted effect of over 45% in size; also: potency is read from the fitted curve at half-maximal effect)
[12] = qHTS assay to identify small molecule antagonists of the androgen receptor (AR) signaling pathway using the MDA cell line - cell viability counter screen (AID 743041; also: nearly all actives have a fitted effect of over 45% in size; also: potency is read from the fitted curve at half-maximal effect)
Method in brief: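 qHTS viability read-out; MDA-kb2 AR-luc; R1881-stimulated; 16 h exposure at 37C, 0% CO2; CellTiter-Fluor, 30 min; fluorescence intensity.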

[13] = target: Glucocorticoid receptor (Homo sapiens) (UniProt P04150); assay: qHTS assay to identify small molecule agonists of the glucocorticoid receptor (GR) signaling pathway (AID 720691; active = well fitted activation curve with a large enough effect in the signal ratio in the repeat runs, not every such curve was filed as active; the % refers to the signal ratio); conditions: GR-bla HeLa, beta-lactamase reporter ratio, 18 h; activation: at 62.4 µM (top of the series)
Chain of Glucocorticoid receptor (Homo sapiens) (P04150 whole entry, looked up): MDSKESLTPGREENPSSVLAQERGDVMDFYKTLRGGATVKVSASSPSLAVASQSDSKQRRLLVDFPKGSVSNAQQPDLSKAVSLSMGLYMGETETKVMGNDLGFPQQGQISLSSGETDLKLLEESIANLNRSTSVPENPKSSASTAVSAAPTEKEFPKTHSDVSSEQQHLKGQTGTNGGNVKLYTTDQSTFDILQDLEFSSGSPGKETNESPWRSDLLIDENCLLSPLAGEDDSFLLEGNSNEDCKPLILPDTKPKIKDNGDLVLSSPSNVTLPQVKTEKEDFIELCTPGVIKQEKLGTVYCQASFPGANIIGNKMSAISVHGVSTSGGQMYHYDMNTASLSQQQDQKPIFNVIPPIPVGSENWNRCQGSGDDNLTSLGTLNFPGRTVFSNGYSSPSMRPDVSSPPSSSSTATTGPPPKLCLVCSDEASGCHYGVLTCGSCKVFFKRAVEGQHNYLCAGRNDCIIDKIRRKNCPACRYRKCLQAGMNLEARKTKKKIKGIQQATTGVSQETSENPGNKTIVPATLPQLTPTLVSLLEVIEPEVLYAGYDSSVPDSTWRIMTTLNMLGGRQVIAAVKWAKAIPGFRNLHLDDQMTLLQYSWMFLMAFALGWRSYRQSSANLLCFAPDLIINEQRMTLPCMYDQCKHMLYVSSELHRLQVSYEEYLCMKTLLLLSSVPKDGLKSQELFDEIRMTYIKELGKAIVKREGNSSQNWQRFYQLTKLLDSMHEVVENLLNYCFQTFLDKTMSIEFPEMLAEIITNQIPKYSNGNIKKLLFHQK
Method in brief: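 A HeLa cervical cancer line expressing GR and a glucocorticoid response element-driven beta-lactamase gene is treated with compounds for 18 h; LiveBLAzer B/G FRET substrate is then applied and fluorescence read.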

[14] = target: Glucocorticoid receptor (Homo sapiens) (UniProt P04150); assay: qHTS assay to identify small molecule antagonists of the glucocorticoid receptor (GR) signaling pathway (AID 720692; active = well fitted inhibition curve with a large enough effect in the signal ratio in the repeat runs, not every such curve was filed as active; the % refers to the signal ratio; also: potency is read from the fitted curve at half-maximal effect)
Method in brief: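 GRE-bla HeLa line, dex-stimulated (5 nM final). Compound exposure 18 h, 37 C. Beta-lactamase FRET read after 2 h RT substrate.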

[15] = qHTS assay to identify small molecule antagonists of the glucocorticoid receptor (GR) signaling pathway - cell viability counter screen (AID 720693); also: nearly all actives have a fitted effect of over 55% in size; also: potency is read from the fitted curve at half-maximal effect
[16] = target: Androgen receptor (Homo sapiens) (UniProt P10275); assay: qHTS assay to identify small molecule agonists of the androgen receptor (AR) signaling pathway using the MDA cell line (AID 743040; also: nearly all actives have a fitted effect of over 20% in size)
Chain of Androgen receptor (Homo sapiens) (P10275 whole entry, looked up): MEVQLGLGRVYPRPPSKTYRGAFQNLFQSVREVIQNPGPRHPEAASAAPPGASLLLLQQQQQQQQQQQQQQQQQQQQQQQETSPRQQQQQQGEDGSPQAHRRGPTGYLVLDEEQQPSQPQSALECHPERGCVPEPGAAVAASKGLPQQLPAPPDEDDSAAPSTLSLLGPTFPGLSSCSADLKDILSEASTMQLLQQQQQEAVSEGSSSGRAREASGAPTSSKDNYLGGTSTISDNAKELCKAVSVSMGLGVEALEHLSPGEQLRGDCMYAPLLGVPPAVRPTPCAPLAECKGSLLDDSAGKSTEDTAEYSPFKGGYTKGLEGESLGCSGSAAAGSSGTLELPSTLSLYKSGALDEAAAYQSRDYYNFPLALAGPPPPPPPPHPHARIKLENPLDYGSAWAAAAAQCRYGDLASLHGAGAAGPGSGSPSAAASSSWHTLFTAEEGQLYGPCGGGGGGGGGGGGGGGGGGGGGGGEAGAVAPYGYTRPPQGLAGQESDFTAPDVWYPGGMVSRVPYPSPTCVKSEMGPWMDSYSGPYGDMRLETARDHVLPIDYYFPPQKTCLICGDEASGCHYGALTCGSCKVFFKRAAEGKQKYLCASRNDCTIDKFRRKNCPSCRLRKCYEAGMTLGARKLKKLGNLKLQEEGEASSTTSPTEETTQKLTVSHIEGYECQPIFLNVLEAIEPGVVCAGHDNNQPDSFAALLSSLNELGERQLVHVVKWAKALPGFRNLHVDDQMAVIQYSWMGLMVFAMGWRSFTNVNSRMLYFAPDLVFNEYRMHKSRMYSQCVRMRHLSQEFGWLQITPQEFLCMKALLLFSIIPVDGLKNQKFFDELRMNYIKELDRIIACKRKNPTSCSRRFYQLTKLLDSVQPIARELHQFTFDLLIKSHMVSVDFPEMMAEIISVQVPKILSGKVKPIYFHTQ
Method in brief: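 Agonist activity is measured as luciferase luminescence in human MDA-kb2 cells whose MMTV reporter responds to both AR and GR. Compounds in DMSO incubate 16 h at 37C, 0% CO2, and ONE-Glo is read after 30 min.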

[17] = target: Androgen receptor (Homo sapiens) (UniProt P10275); assay: qHTS assay to identify small molecule antagonists of the androgen receptor (AR) signaling pathway using the MDA cell line (AID 743042; also: nearly all actives have a fitted effect of over 55% in size)
Method in brief: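 MDA-kb2 cells (human breast carcinoma, stably carrying an MMTV-luciferase reporter responsive to AR and GR) were plated at 3,000 cells/well and preincubated 5 hr at 37C, then given compound plus R1881 agonist for 16 h. ONE-Glo luminescence was read.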

[18] = target: Androgen receptor (Homo sapiens) (UniProt P10275); assay: qHTS assay to identify small molecule antagonists of the androgen receptor (AR) signaling pathway (AID 743035; active = well fitted inhibition curve with a large enough effect in the signal ratio in the repeat runs, not every such curve was filed as active; the % refers to the signal ratio; also: potency is read from the fitted curve at half-maximal effect)
Method in brief: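 In this cell-based reporter screen, compounds were tested in concentration series against R1881-activated HEK293 cells expressing beta-lactamase under UAS control; after 16 h at 37C, FRET substrate was added and fluorescence read 2 h later.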

[19] = qHTS assay to test for compound auto fluorescence at 535 nm (green) in HepG2 cell free culture (AID 720686)
[20] = target: Androgen receptor (Homo sapiens) (UniProt P10275); assay: qHTS assay to identify small molecule agonists of the androgen receptor (AR) signaling pathway (AID 743036; active = well fitted activation curve with a large enough effect in the signal ratio in the repeat runs, with a control signal flat, not every such curve was filed as active; the % refers to the signal ratio)
Method in brief: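 Cell-based FRET reporter assay: HEK293 line with a UAS-beta-lactamase construct, compounds added in DMSO, 16 h exposure at 37C, then 2 h substrate step at room temperature and fluorescence intensity read.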
% is scaled to controls: 0 for no effect and ±100 for the full control effect.

CC(C)(C)c1ccc(C(=O)CCCN2CCC(OC(c3ccccc3)c3ccccc3)CC2)cc1
active: Potency [8] 4.22 µM | Potency [9] 5.31 µM | Potency [10] 5.96 µM
inactive: outcome [1] | Potency [2] | outcome [3] | Potency [4] | Potency [5] | Potency [6] | Potency [7] | Potency [11] | Potency [12]

CCN(CCC#N)c1ccc(N=Nc2c(Cl)cc([N+](=O)[O-])cc2Cl)cc1
active: Potency [8] 13.7 µM | Potency [9] 10.9 µM | Potency [10] 17.2 µM
inactive: outcome [1] | Potency [2] | outcome [3] | Potency [4] | Potency [5] | Potency [6] | Potency [7] | Potency [13] | Potency [14] | Potency [15]

O=C(O)c1c(Cl)cccc1Cl
inactive: outcome [1] | Potency [2] | outcome [3] | Potency [4] | Potency [5] | Potency [6] | Potency [7] | Potency [8] | Potency [9] | Potency [10] | Potency [11] | Potency [12]

Cc1onc(-c2c(Cl)cccc2Cl)c1C(=O)N[C@@H]1C(=O)N2[C@@H]1SC(C)(C)[C@@H]2C(=O)O
inactive: outcome [1] | Potency [2] | outcome [3] | Potency [4] | Potency [5] | Potency [6] | Potency [7] | Potency [13] | Potency [15] | Potency [8] | Potency [10] | Potency [11] | Potency [16] | Potency [12] | Potency [17]

CCC(C)Nc1ccc(NC(C)CC)cc1 (stereo not given)
active: Potency [15] 44.5 µM | Potency [8] 12.4 µM | Potency [9] 5.55 µM | Potency [10] 6.99 µM | Potency [11] 12.5 µM | Potency [18] 8.88 µM | Potency [12] 19.7 µM
inactive: outcome [1] | Potency [2] | outcome [3] | Potency [4] | Potency [5] | Potency [6] | Potency [7] | Potency [16]

CC(C)=CCOc1ccc(/C=C/C(=O)c2ccc(OCC=C(C)C)cc2OCC(=O)O)cc1
inactive: outcome [1] | outcome [3] | Potency [4] | Potency [5] | Potency [6] | Potency [19] | Potency [7] | Potency [13] | Potency [15] | Potency [8] | Potency [11] | Potency [16] | Potency [12] | Potency [17]
active: Potency [14] 7.56 µM

O=c1c(-c2ccccc2)c1-c1ccccc1
inactive: outcome [1] | Potency [2] | outcome [3] | Potency [4] | Potency [5] | Potency [6] | Potency [7] | Potency [15]
active: Potency [14] 23.9 µM | Potency [8] 3.76 µM | Potency [9] 4.73 µM | Potency [10] 4.73 µM | Potency [11] 21.3 µM

CCN(C(=O)N(CC)c1ccccc1)c1ccccc1
active: Potency [9] 7.7 µM
inactive: outcome [1] | Potency [2] | outcome [3] | Potency [4] | Potency [5] | Potency [6] | Potency [7] | Potency [13] | Potency [14] | Potency [15] | Potency [11] | Potency [12]

C=C(C)C(=O)OCC[N+](C)(C)C
inactive: outcome [1] | outcome [3] | Potency [4] | Potency [5] | Potency [6] | Potency [19] | Potency [7] | Potency [13] | Potency [14] | Potency [15] | Potency [11] | Potency [18] | Potency [20] | Potency [16] | Potency [12] | Potency [17]
active: Potency [10] 38.4 µM

COc1ccc(C(=O)/C(Br)=C\C(=O)O)cc1
inactive: outcome [1] | Potency [2] | outcome [3] | Potency [4] | Potency [5] | Potency [6] | Potency [7] | Potency [13] | Potency [14] | Potency [15] | Potency [11] | Potency [16]
active: Potency [10] 6.11 µM
inactive and 3.86 µM (active): Potency [8]
inactive and 6.11 µM (active): Potency [9]

CC(=O)S[C@@H]1CC2=CC(=O)CC[C@]2(C)[C@H]2CC[C@@]3(C)[C@@H](CC[C@@]34CCC(=O)O4)[C@H]12
active: Potency [14] 5.35 µM | Potency [15] 49 µM | Potency [8] 7.5 µM and 6.11 µM | Potency [9] 9.44 µM and 6.11 µM | Potency [10] 8.41 µM and 6.11 µM
inactive: outcome [1] | Potency [2] | outcome [3] | Potency [4] | Potency [5] | Potency [6] | Potency [7] | Potency [11] | Potency [12]

CCCCCCC[N+](CC)(CC)CCCCc1ccc(Cl)cc1
active: Potency [8] 1.01 µM | Potency [9] 1.43 µM | Potency [10] 1.27 µM
inactive: fluorescence, % of fluorescein [1] 0.0325% [at 18.6 µM] | fluorescence, % of fluorescent control [2] -0.0966% [at 18.6 µM] | activity change [3] -0.0177% [at 18.6 µM] | fluorescence, % of fluorescent control [4] -0.544% [at 18.6 µM] | fluorescence, % of Rose Bengal [5] -0.101% [at 18.6 µM] | fluorescence, % of fluorescent control [6] -0.0851% [at 18.6 µM] | fluorescence, % of fluorescent control [7] -0.0972% [at 18.6 µM] | Potency [13] | Potency [11]

Cc1cccc(S(=O)(=O)O)c1C
inactive: outcome [1] | Potency [2] | outcome [3] | Potency [4] | Potency [5] | Potency [6] | Potency [7] | Potency [13] | Potency [14] | Potency [15] | Potency [8] | Potency [9] | Potency [10] | Potency [11] | Potency [12]

O=C(c1ccc(O)cc1O)c1ccc(O)cc1O
active: Potency [14] 24.6 µM
inactive: outcome [1] | outcome [3] | Potency [4] | Potency [5] | Potency [6] | Potency [19] | Potency [7] | Potency [13] | Potency [15] | Potency [8] | Potency [11] | Potency [16] | Potency [12]
